Test [1] in a line: qHTS to identify inhibitors of the type 1 interferon - major histocompatibility complex class I in skeletal muscle: primary screen against the NCATS Mechanism Interrogation Plate v5.0 (MIPE) Libary (AID 1347411). Further: potency means the concentration at half of the fitted maximal effect; nearly all actives have a fitted effect of over 65% in size. The gist of the method: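 Luminescence from HiBiT-tagged endogenous HLA-B*08:01 served as the MHC class I read-out. CRISPR-engineered C25cl48 human myoblasts received 4.0 ng/ml IFN-beta plus compound for 24 hrs, with an 11-point, 1:3 series topping at 46 uM final.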
A general note: qHTS replaces the single test concentration by a dilution series.

A short description of test [2]: Primary qHTS for inhibitors of nuclear receptor binding SET domain protein 2 (NSD2) in an isogenic RCH-ACV NSD2 p.E1099K mutant (9B) (AID 1645876). Further: nearly all actives have a fitted effect of over 70% in size. Further: potency means the concentration at half of the fitted maximal effect.
A short description of test [3]: Primary qHTS for inhibitors of nuclear receptor binding SET domain protein 2 (NSD2) in an RCH-ACV wild type WT cells (2C) (AID 1645877). Further: nearly all actives have a fitted effect of over 70% in size. Further: potency means the concentration at half of the fitted maximal effect.
The target in test [4] is Glutathione peroxidase 1 (Homo sapiens) (UniProt P07203). The experiment in a line: Primary qHTS Assay for Inhibitors of Recombinant Selenoprotein Glutathione Peroxidase 1 (GPX1) (AID 1845191). Further: nearly all actives have a fitted effect of over 65% in size. Further: potency means the concentration at half of the fitted maximal effect. Summed up:
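Recombinant GPX1 (10 nM final) was preincubated with compound for 30 min at room temperature, then reacted with 1 mM GSH, 0.5 mM CHP, 0.5 mM NADPH and 100 nM glutathione reductase; NADPH fluorescence (340/450 nm) was read at 0 and 15 min.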

Test [5] is described as follows: qHTS drug screen for cell cycle checkpoint inhibitors in PARPi-resistant BRCA-mutant ovarian cancer cell lines. (AID 1963452; calls by dose curve). Conditions: PEO1/OlaR viability, CellTiter-Glo luminescence, 96 h, stronger effect = lower value. Summed up:
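PEO1, PEO4 and PEO1/OlaR ovarian cancer cells, 600 per well, exposed 96 h at 37C to a dilution series. Viability read by CellTiter-Glo luminescence, normalized to DMSO and empty wells; activity summarized as Z-AUC.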

Test [6] in a line: qHTS assay to identify inhibitors of the type 1 interferon - major histocompatibility complex class I in skeletal muscle: Counter screen cell viability and HiBit confirmation (AID 1347412). Further: potency means the concentration at half of the fitted maximal effect. On activity change, negative = inhibition: on the % scale 0 is the no-effect control and ±100 the full control effect. On all read-outs here: nearly all actives have a fitted effect of over 60% in size. Conditions: iHSKM muscle cells + IFN-b, HiBiT or CellTiter-Glo, 24 h; for activity change, negative = inhibition: at 45.9 µM (top of the series). The gist of the method:
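CRISPR HLA-B*08:01-HiBit immortalized human myoblasts (C25cl48) stimulated with 4 ng/ml IFN-beta and compounds (12-point 1:3, top 46 uM final) for 24 h at 37 C. Duplicate plates read by HiBit lytic luminescence or CellTiter Glo ATP.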

Test [7] has as its target Phospholipid hydroperoxide glutathione peroxidase GPX4 (Homo sapiens) (UniProt P36969). Description: Primary qHTS Assay for Inhibitors of Recombinant Selenoprotein Glutathione Peroxidase 4 (GPX4) (AID 1845192). Further: nearly all actives have a fitted effect of over 65% in size. Further: potency means the concentration at half of the fitted maximal effect. On activity change, negative = inhibition: on the % scale 0 is the no-effect control and ±100 the full control effect. Conditions: outcome: dose series up to 50 µM unless noted. Summed up:
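GR-coupled readout: 100 nM GR, 1 mM GSH, 0.5 mM NADPH; NADPH fluorescence (ex 340/em 450 nm) read at t=0 and after 15 min RT. GPX4 200 nM, preincubated 30 min with compound; substrate 0.5 mM CHP.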

Where [8] appears, read: measured here: PEO1 parental Z-AUC.

Results filed as inconclusive are left out. The source made the active and inactive calls. Unless noted, the call rests on the fitted dose curve; in most records, active means well fitted curve in the direction sought with a large enough effect; inconclusive means small, poorly fitted or top-dose-only effect, or another doubt; inactive means no such curve, though single readings can be large; an effect the other way counts as inactive or inconclusive.

Phospholipid hydroperoxide glutathione peroxidase GPX4 (Homo sapiens), sequence (P36969 whole entry, looked up): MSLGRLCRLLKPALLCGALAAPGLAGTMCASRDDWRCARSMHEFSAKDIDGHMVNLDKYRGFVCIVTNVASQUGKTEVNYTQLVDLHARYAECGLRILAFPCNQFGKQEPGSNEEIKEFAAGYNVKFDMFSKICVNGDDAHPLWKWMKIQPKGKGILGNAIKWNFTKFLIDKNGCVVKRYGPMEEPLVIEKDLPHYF
Glutathione peroxidase 1 (Homo sapiens), sequence (P07203 whole entry, looked up): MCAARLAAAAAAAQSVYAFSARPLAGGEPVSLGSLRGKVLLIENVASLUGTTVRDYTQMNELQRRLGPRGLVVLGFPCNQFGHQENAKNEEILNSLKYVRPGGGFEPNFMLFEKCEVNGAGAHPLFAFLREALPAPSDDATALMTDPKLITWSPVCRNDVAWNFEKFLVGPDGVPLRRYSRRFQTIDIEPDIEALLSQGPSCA

In the case of `COc1nc(OCc2cccc(-c3ccccc3)c2C)ccc1CNCCNC(C)=O`, the Potency in test [1] is 16.5 µM (active); in test [2], 7.42 µM (active); in test [3] it was 7.42 µM (active). The Potency result in test [4] was “inactive”. Further, the Z-AUC was -0.638 (inactive) in test [5], -0.646 in test [5] (setting [8]) and -0.574 in test [5] (measured here: PEO4 Z-AUC). The activity change, negative = inhibition in test [6] (HiBiT) is -16.7% (inactive).
As for `CCC[C@H](NC(=O)/C(C#N)=C/c1cccc(Br)n1)c1ccccc1`, the Potency in test [1] was 4.15 µM (active); in test [2], 11.8 µM (active); in test [3] it was 13.2 µM (active); in test [6] (HiBiT) it was 6.25 µM (active). Besides, the Potency result in test [4] and in test [7] was “inactive” each time. Besides, the Z-AUC in test [5] was 0.211 (inactive); in test [5] (setting [8]) it was 0.0929; in test [5] (measured here: PEO4 Z-AUC) it was 0.0816.
In the case of `CC(C)c1c(-c2ccccc2)nc2c(C#N)c[nH]n2c1=O`, the Potency in test [1] was 5.23 µM (active); in test [6] (HiBiT) it was 3.94 µM (active). In addition, the Potency result in test [2], in test [3], in test [4] and in test [7] was “inactive” throughout. In addition, the Z-AUC in test [5] was 1.36 (inactive); in test [5] (setting [8]) it was 0.594; in test [5] (measured here: PEO4 Z-AUC) it was 0.731. Also, the activity change, negative = inhibition in test [6] (Viability) was -0.422% (inactive).
As to `Cc1ncsc1-c1ccc([C@H](C)NC(=O)[C@@H]2C[C@@H](O)CN2C(=O)[C@@H](NC(=O)COCCCOCCNC(=O)C[C@@H]2N=C(c3ccc(Cl)cc3)c3c(sc(C)c3C)-n3c(C)nnc32)C(C)(C)C)cc1`, the Potency was 0.208 µM (active) in test [1], 0.0148 µM (active) in test [2], 0.0186 µM (active) in test [3] and 0.394 µM (active) in test [6] (HiBiT). Further, the Potency entry in test [4] and in test [7] was “inactive” each time. Moreover, the Z-AUC in test [5] was -2.25 (inactive); in test [5] (setting [8]), -2.46; in test [5] (measured here: PEO4 Z-AUC) it was -2.23. For the same molecule, the activity change, negative = inhibition in test [6] (Viability) was -12.4% (inactive).
For the molecule `Cc1cc2cc(Oc3ccnc(Nc4cccc(CS(=O)(=O)NCCN(C)C)c4)n3)ccc2[nH]1`, the Potency in test [1] is 13.1 µM (active); in test [2], 8.33 µM (active); in test [3] it was 5.9 µM (active); in test [6] (HiBiT) it was 22.2 µM (active). In addition, the Potency result in test [4] is “inactive”. The Z-AUC in test [5] is 0.517 (inactive); in test [5] (setting [8]), 0.192; in test [5] (measured here: PEO4 Z-AUC), 0.0861. The activity change, negative = inhibition in test [6] (Viability) was -27.6% (inactive).
On to `COC1=C2C[C@H](C)C[C@H](OC)[C@H](O)[C@@H](C)/C=C(/C)[C@H](OC(N)=O)[C@@H](OC)/C=C\C=C(\C)C(=O)NC(=CC1=O)C2=O`, for which the Potency in test [1] is 2.94 µM (active); in test [6] (HiBiT), 0.0279 µM (active). In addition, the Potency entry in test [2], in test [3], in test [4] and in test [7] was “inactive” each time. Moreover, the Z-AUC in test [5] is 0.322 (inactive); in test [5] (setting [8]) it was 0.489; in test [5] (measured here: PEO4 Z-AUC), 0.496.
With `Cc1[nH]c(/C=C2\C(=O)Nc3ccc(S(=O)(=O)Cc4c(Cl)cccc4Cl)cc32)c(C)c1C(=O)N1CCC[C@@H]1CN1CCCC1`, the Potency in test [1] is 5.23 µM (active); in test [2], 6.61 µM (active); in test [3], 5.25 µM (active); in test [6] (HiBiT), 22.2 µM (active). Also, the Potency entry in test [4] and in test [7] was “inactive” throughout. The values for the Z-AUC in test [5], in test [5] (setting [8]) and in test [5] (measured here: PEO4 Z-AUC) were 0.541 (inactive), 0.565 and 0.0929, respectively.
As to `Cc1c[nH]c2nc(Nc3ccc(N4CCN(C)CC4)c(F)c3)nc(-c3cccc(CC#N)c3)c12`, the Potency is 2.34 µM (active) in test [1], 0.525 µM (active) in test [2], 0.332 µM (active) in test [3] and 1.76 µM (active) in test [6] (HiBiT). In addition, in test [4], the Potency result was “inactive”. Besides, the Z-AUC in test [5] was -0.269 (inactive); in test [5] (setting [8]) it was -0.34; in test [5] (measured here: PEO4 Z-AUC), -0.115.
With `COC1CCC(N2C(=O)CNc3ncc(-c4ccc(C(C)(C)O)nc4)nc32)CC1` (configuration not stated), the Potency in test [1] is 13.1 µM (active); in test [2] it was 3.72 µM (active); in test [3] it was 3.72 µM (active); in test [4] it was 4.59 µM (active); in test [7], 3.21 µM (active); in test [6] (HiBiT), 11.1 µM (active). Moreover, the Z-AUC in test [5] was 1.16 (inactive); in test [5] (setting [8]), 0.788; in test [5] (measured here: PEO4 Z-AUC), 0.864. The activity change, negative = inhibition in test [6] (Viability) was -5.62% (inactive).

The values are drawn from PubChem BioAssay (NCATS).
